# Bioassay records from PubChem.
# D2 ag-1 = agonists of human D2 dopamine receptor; actives 0.53% (n = 340,000); activation, % at 2 µM; AID 485358; P14416; HEK293 T-REx D2 cells, calcium flux agonist mode;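 active means activation over 3 SD above normal in the single-dose calcium agonist read, cut at about 30% in these data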; further: 0% is about no effect
# Target sequence (P14416 whole entry, looked up): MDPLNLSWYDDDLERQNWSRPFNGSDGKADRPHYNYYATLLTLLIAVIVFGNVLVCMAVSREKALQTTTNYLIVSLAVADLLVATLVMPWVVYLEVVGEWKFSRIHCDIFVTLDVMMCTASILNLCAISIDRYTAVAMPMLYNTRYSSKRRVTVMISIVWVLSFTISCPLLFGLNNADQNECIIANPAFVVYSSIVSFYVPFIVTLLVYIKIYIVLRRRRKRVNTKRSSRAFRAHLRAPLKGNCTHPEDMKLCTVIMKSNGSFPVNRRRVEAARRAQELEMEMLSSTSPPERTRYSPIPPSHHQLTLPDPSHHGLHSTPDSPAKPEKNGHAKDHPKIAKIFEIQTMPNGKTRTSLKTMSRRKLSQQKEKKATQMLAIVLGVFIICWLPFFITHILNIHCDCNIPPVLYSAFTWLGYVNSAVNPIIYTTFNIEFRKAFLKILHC
#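 In this primary screen, compounds producing a positive calcium signal within 180 s of addition to tetracycline-induced, force-coupled HEK293 Trex D2 cells are flagged; cells are dye-loaded with a no-wash calcium kit beforehand.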
# D2 ag-2 = human D2 receptor agonism in beta-arrestin assay; DiscoveRx PathHunter D2 beta-arrestin, luminescence, 90 min; 100% = 57 uM dopamine signal; activation, % (no concentration beside the values); AID 624465; actives 0.084% (n = 360,000); P14416; in the data active means activation above about 40%
#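 DiscoveRx PathHunter D2 beta-arrestin cells (2,100/well) attached overnight, then compound-stimulated 90 min at 37 C in HBSS/10 mM HEPES/0.1% Tween-20 buffer; beta-galactosidase complementation read by luminescence after 1 h at ambient temperature. Dopamine 57 uM final (EC100) as control.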
# D2 PAM-1 = positively modulates the human D2 dopamine receptor allosterically | P14416 | HEK293 T-REx D2, calcium flux, EC20 dopamine potentiation | actives 0.34% (n = 340,000) | potentiation, % at 10 µM;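 active means potentiation over 3 SD above the plate norm, cut at about 30% in these data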; further: 0% is about no effect
#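 Potentiation of an EC20 dopamine calcium response is measured in a force-coupled, tetracycline-inducible Hek293 Trex D2 line. Compound-only kinetic reads over 180 s flag agonists before dopamine addition.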
# B2AR arrestin = agonists driving beta-arrestin recruitment to human beta2-adrenergic receptor; actives 0.02% (n = 330,000); Potency, µM (highest dose often 46.1 µM), without a hit: top-dose activation, hits mostly activators; beta-arrestin recruitment to beta2AR, cell-based reporter; P07550; AID 492947; active means well fitted activation curve with a large enough effect;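 further: potency means the concentration at half of the fitted maximal effect; 0% = DMSO controls and full agonism = EC100 isoproterenol or metaproterenol; nearly all actives have a fitted effect of over 65% in size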
# D2 antag = antagonizes the human D2 dopamine receptor; P14416; HEK293 TREx D2 cells, calcium flux, dopamine EC80; inhibition, % at 10 µM; actives 2% (n = 340,000); in the data active means inhibition above about 30%; inactive means below that, where a call was filed; further: 0% is about no effect
#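 Measurement of antagonist activity uses fluorescent calcium dye in inducible HEK293 T-REx D2 cells: 10 s baseline, compound addition with 180 s read, EC80 dopamine addition with a further 180 s read.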
# D2 PAM-2 = positive allosteric modulators of human D2 dopamine receptor | P14416 | DiscoveRx D2 beta-arrestin cells, luminescence, 90 min; 100% = 57 uM dopamine signal | potentiation, % (no concentration beside the values) | actives 0.23% (n = 360,000); in the data active means potentiation above about 50%
#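 PathHunter beta-arrestin assay in DiscoveRx D2 cells. Compounds were added with an EC20 of dopamine (50 nM final) for 90 min at 37 deg C. Luminescence was read 1 h after detection reagent, with 57 uM dopamine as the EC100 control.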
# Starred values were filed as active, the others as inactive; ? = inconclusive; / = no result shown. An excerpt weighted towards active compounds, which were near 2.4% of everything screened.
SMILES,D2 ag-1,D2 ag-2,D2 PAM-1,B2AR arrestin,D2 antag,D2 PAM-2
COc1cccc(C2/C(=C(\O)c3ccc4c(c3)OCO4)C(=O)C(=O)N2CCN(C)C)c1OC (stereo not drawn),-2,-3,4,-1%,41*,-10
CCN1CCN(c2nc(Nc3cccc(C)c3)nc(N)c2[N+](=O)[O-])CC1,0,-6,-18,0%,85*,-15
O=C1c2oc3ccccc3c(=O)c2C(c2cccnc2)N1CCCN1CCOCC1 (stereo not drawn),0,-3,2,0%,35*,-12
O=C(CCCN1CCOC(c2ccccc2)C1)c1ccc(F)cc1 (stereo not drawn),0,-5,-27,0%,49*,-4
FC(F)(F)c1ccc(C2[C@H]3CN(Cc4ccc(-c5ccccc5)cc4)[C@H](c4ccccc4)C34CC2(c2cccnc2)C4)cc1 (stereo partly drawn),0,1,9,0%,-7,-9
Cc1cccnc1NC(=O)CSc1nnc(Cc2ccccc2)o1,0,-1,-4,0%,44*,-5
CN1CCN(c2oc(-c3cccs3)nc2S(=O)(=O)c2ccccc2)CC1,0,-6,-25,-1%,-35,-38
Cc1ccccc1Cn1cc(S(=O)(=O)CC(=O)N2CCCCC2)c2ccccc21,-1,0,11,0%,-15,1
CC(=O)N1CCC(C(=O)NCCOc2ccc(C)cc2)CC1,0,-3,-1,-1%,-13,-1
COc1cccc(CNC(=O)C(=O)NCC2OCCCN2S(=O)(=O)c2cc(C)ccc2C)c1 (stereo not drawn),0,-1,3,0%,-17,13
Nc1nc(CN2CCN(Cc3ccccc3)CC2)nc(N2CCCc3ccccc32)n1,0,-2,-23,0%,63*,-6
COc1cc(CO)ccc1Oc1nnnn1-c1ccc(C(N)=O)cc1,0,-1,-6,-1%,31*,-6
C#CCOCCOCCOCCNc1nc(N2CCN(C(=O)[C@H](CCCN=C(N)N)n3cc(C(N)[C@@H](C)CC)nn3)CC2)nc(N2CCN(C(=O)[C@H](CC(N)=O)n3cc([C@@H](N)C(C)C)nn3)CC2)n1 (stereo partly drawn),/,-4,/,0%,/,-7
CC(C)(C)OC(=O)C[C@@H]1C/C=C\C[C@@H](CC(=O)N(CCO)Cc2ccccc2)C(=O)N[C@H](Cc2c[nH]c3ccccc23)COC1=O,/,-2,/,0%,/,-9
Cc1ccnn2cc3c(=O)n(C)c(=O)n(C)c3c12,-2,/,31*,0%,11,/
Cc1ccc(N2CCN(CC(O)COc3ccccc3)CC2)cc1 (stereo not drawn),0,4,-22,0%,39*,-23
CSc1cccc(CN2CCN(CCC(C)C)C(CCO)C2)c1 (stereo not drawn),1,0,-16,-1%,59*,-23
C(=C\c1ccccc1)/CN1CCN(C(c2ccccc2)c2ccccc2)CC1,/,/,/,/,53*,/
CC1CCCCC1NC(=O)COC(=O)c1cc(=O)c2ccccc2o1 (stereo not drawn),2,-2,1,0%,3,-2
CCC(=O)N1CCN=C1SCc1ccc(Cl)cc1,0,-1,30*,0%,5,-9
O=C(OCc1nnc(-c2ccc([N+](=O)[O-])cc2)o1)c1ccc(F)c(S(=O)(=O)N2CCOCC2)c1,0,4,4,0%,-31,5
Cc1ccc(S(=O)(=O)N(C(=O)c2ccco2)c2cc3sc(=O)oc3c3ccccc23)cc1,0,?,2,0%,-1,63*
Cc1oc(-c2cccs2)nc1CN1CCC(C(=O)N2CCCC2)CC1,-2,-4,-10,0%,23,-11
CCCn1c(N)c(C(=O)CSc2nnc(-c3cccs3)n2C2CC2)c(=O)[nH]c1=O,/,48*,/,0%,/,20
C=CCn1cc(C(=O)OC)c(=O)c2cc(S(=O)(=O)N3CCCCCC3)ccc21,5,0,-11,0%,2,-7
SMILES,D2 ag-1,D2 ag-2,D2 PAM-1,B2AR arrestin,D2 antag,D2 PAM-2
O=C(NCCCN1CCc2ccccc2C1)Nc1ccc(Br)cc1,0,1,-19,4%,31*,-34
Cc1cc2c(c(C#N)c1C)NC=NC2C (stereo not drawn),/,-9,/,/,/,-17
COc1ccc2c(C)cc(SCc3c(C)noc3C)nc2c1,1,1,-5,0%,31*,-1
CCOc1ccc(S(=O)(=O)N(C)CC(=O)NCc2ccco2)cc1,-3,0,/,0%,6,-3
COc1ccccc1C(CNC(=O)c1ccco1)N1CCCC1 (stereo not drawn),1,-5,-13,0%,37*,-10
Cc1ccc(CNC(=O)CCCN2C(=S)NC(C)(C)CC2C)cc1 (stereo not drawn),1,0,-6,0%,11,-6
CC(C)CN1C(=O)C(=O)N(CC(=O)Nc2cccc(Cl)c2Cl)C1=O,0,-2,-7,0%,-8,-1
Cc1cc(C)n(C(=O)c2ccc(NC(=O)CC(C)C)cc2)n1,0,-1,-11,0%,33*,-12
COCCCN1C(=O)c2ccc(C(=O)Nc3cccc(OC)c3)cc2C1=O,0,-1,0,0%,13,-2
COc1ccccc1C/C(N)=N/OC(=O)c1ccc(C)c([N+](=O)[O-])c1,/,?,16,-2%,/,145*
COc1ccc(CN2CCCC(N3CCN(c4cccc(Cl)c4)CC3)C2)cc1OC (stereo not drawn),38*,-2,-17,0%,26,-42
Cc1ccc(CSc2nc(N)cc(=O)[nH]2)cc1,1,-2,-9,0%,30*,-11
c1ccc(-c2ncc(CN3CCN(c4ccccn4)CC3)[nH]2)cc1,10,-1,-25,0%,89*,-13
COC(=O)c1ccc(NC(=O)CSc2nnnn2C2CCCCC2)cc1,0,7,-1,-1%,42*,-9
COC(=O)c1ccc(NC(=O)Cn2nc(C(=O)Nc3ccc(C)cc3)ccc2=O)cc1,-1,-4,-1,-2%,30*,-2
